Results: PubChem BioAssay (EPA / NIEHS)
Active and inactive are the calls of the source. Rule for the calls: active = hit-call score of the fitted dose curve at least 0.9, where 1 is the maximum; inactive = score below 0.9.

What follows are compounds tested on Urokinase-type plasminogen activator receptor (uPAR), PLAUR (gene 5329) (assay: BSK_BE3C_uPAR: BioMAP Diversity Plus: BE3C Assay for Urokinase-type plasminogen activator receptor (uPAR) Biomarker Activity (AID 2283039;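 for outcome: cells exposed to compound for one day before measurement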)). Settings: primary human bronchial epithelial cells; actives raise or lower the signal.
Method: BSK_BE3C is a cell-based, multiplexed-readout assay that uses bronchial epithelial cell, a human lung primary cell, with measurements taken at 24 hours after chemical dosing in a 96-well plate.BSK_BE3CAR is an assay component measured in the BSK_BE3C assay. It measures uPAR antibody related to regulation of gene expression using ELISA technology.Data from the assay component BSK_BE3CAR was analyzed into 1 assay endpoint. This assay endpoint, BSK_BE3CAR, was analyzed with bidirectional fitting relative to DMSO as the negative control and baseline of activity. Using a type of binding reporter, gain or loss-of-signal activity can be used to understand changes in the signaling as they relate to the gene PLAUR. Furthermore, this assay endpoint can be referred to as a primary readout, because this assay has produced multiple assay endpoints where this one serves a signaling function. To generalize the intended target to other relatable targets, this assay endpoint is annotated to the cytokine intended target family, where the subfamily is plasmogen activator.
The levels of cell surface (or secreted, indicated by the prefix "s") biomarker endpoints were measured by ELISA. Overt cytotoxicity to cells in confluent adherent cultures (all systems other than the BT system) was assessed by measuring total protein levels using sulforhodamine B (SRB) staining in parallel cultures at the time of biomarker measurements, indicated as SRB endpoints. For proliferation assays for adherent cell types, individual cell types are cultured at sub-confluence and relative cell numbers quantified by SRB staining at time points optimized for each system (48 h: 3C and CASM3C systems; 72 h: BT and HDF3CGF systems; 96 h: SAg system). SRB was performed by staining cells with 0.1% SRB after fixation with 10% TCA and reading wells at 560 nm.Viability and proliferation of PBMC (T cells) was quantified by Alamar Blue reduction for the SAg and BT systems. For PBMC viability (referred to as PBMC Cytotoxicity within the assay endpoint names), cells were plated (75,000/well in a 96-well plate) and then chemical samples added for 1 h before addition of activators, SEB and TSST-1 (20 ng/mL final concentration each). Cells were incubated for 90 h. Then, Alamar Blue (20 uL/well) (Invitrogen, Cat DAL1100) was added for 6 h, and the plates were read with a fluorescence microplate reader at 546/580 nm (excitation/emission). For PBMC proliferation, cells were plated and activated as above but incubated for only 16 h prior to addition of Alamar Blue. Plates were read after 6 h.

| Structure (SMILES) | outcome | AC50 |
| --- | --- | --- |
| C=CCOC(=O)CCC1CCCCC1 | inactive |  |
| CCC(=O)OCc1ccccc1 | inactive |  |
| CC(C)(COC(=O)c1ccccc1)COC(=O)c1ccccc1 | inactive |  |
| CCc1c(C)cc(N)c(CC)c1N | inactive |  |
| Cc1ccc(Nc2ccc(O)c3c2C(=O)c2ccccc2C3=O)cc1 | inactive |  |
| COc1cc(C=O)ccc1OC(=O)C(C)C | inactive |  |
| CCCCC(CC)COCCC#N (stereo not given) | inactive |  |
| CCCCC(CC)COC(=O)/C=C\C(=O)OCC(CC)CCCC (stereo not given) | inactive |  |
| CC(=O)[C@H]1CC[C@H]2[C@@H]3CC=C4C[C@@H](O)CC[C@]4(C)[C@H]3CC[C@]12C | inactive |  |
| c1ccc2c(c1)c1cccc3ccc4cccc2c4c31 | inactive |  |
| NCCNCCN | inactive |  |
| c1ccc2sc(SN(C3CCCCC3)C3CCCCC3)nc2c1 | inactive |  |
| OC1OC[C@@H](O)[C@H](O)[C@H]1O (stereo not given in full) | inactive |  |
| Cc1cc(C2(c3cc(C)c(O)cc3C)OS(=O)(=O)c3ccccc32)c(C)cc1O | inactive |  |
| CCn1c2ccccc2c2cc(N)ccc21 | inactive |  |
| O=C(O)c1cn(-c2ccc(F)cc2)c2cc(N3CCNCC3)c(F)cc2c1=O | inactive |  |
| CC1CCC(C(C)CS)CC1S (stereo not given) |  | 20 µM (active) |
| O=C(O)C[C@H](O)C[C@H](O)/C=C/c1c(C2CC2)nc2ccccc2c1-c1ccc(F)cc1 | inactive |  |
| O=[N+]([O-])c1cc(C(F)(F)F)ccc1Cl | inactive |  |
| O=C(O)c1cn(C2CC2)c2cc(N3CCNCC3)c(F)cc2c1=O | inactive |  |

| Structure (SMILES) | outcome | AC50 |
| --- | --- | --- |
| CCCCCCCCCCCCCCCCCC(=O)OCC(CC)CCCC (stereo not given) | inactive |  |
| CCCCCCCCC=O | inactive |  |
| CC(=O)O[C@]1(C(C)=O)CC[C@H]2[C@@H]3C[C@H](C)C4=CC(=O)CC[C@]4(C)[C@H]3CC[C@@]21C | inactive |  |
| CC[Si](OC(C)=O)(OC(C)=O)OC(C)=O | inactive |  |
| Nc1cc([N+](=O)[O-])ccc1Cl | inactive |  |
| CC(C)c1ccc(C(C)C)cc1 |  | 20 µM (active) |
| N#Cc1ccc(CC(=NNC(=O)Nc2ccc(OC(F)(F)F)cc2)c2cccc(C(F)(F)F)c2)cc1 | inactive |  |
| C=C[Si](OCC)(OCC)OCC | inactive |  |
| CC(=O)OCCC(C)CC(C)(C)C (stereo not given) | inactive |  |
| Cc1ccc(O)c(C(C)(C)C)c1 |  | 20 µM (active) |
| C[C@H]1C[C@@H]2[C@H]([C@@H](O)C[C@@]3(C)[C@H]2CC[C@]3(O)C(=O)CO)[C@@]2(C)C=CC(=O)C=C12 | inactive |  |
| CCCCC/C=C/C=C/C=O | inactive |  |
| C#C[C@]1(O)CC[C@H]2[C@@H]3CCC4=Cc5oncc5C[C@]4(C)[C@H]3CC[C@@]21C | inactive |  |
| CC1COc2ccccc2N1C(=O)C(Cl)Cl (stereo not given) | inactive |  |
| Nc1cc([N+](=O)[O-])ccc1O | inactive |  |
| CC(=O)Nc1ccccc1O | inactive |  |
| CN(CCOc1ccc(CC2SC(=O)NC2=O)cc1)c1ccccn1 (stereo not given) |  | 3.97 µM (active) |
| O=C1OC2(c3cc(Br)c(O)c(Br)c3Oc3c2cc(Br)c(O)c3Br)c2c(Cl)c(Cl)c(Cl)c(Cl)c21 |  | 0.84 µM (active) |
| CCCCCCCCCC=O | inactive |  |
| CNC[C@H](O)c1cccc(O)c1 | inactive |  |
